Experimental data reported in PubChem BioAssay (NCI).
About 79,000 compounds went through this panel and 15% of them were active in at least one assay; those are over-represented in the sample as a whole. Activity calls are given as the source filed them. Cut-off read from the data, not from the text of the source: active = growth inhibition above about 70%; inactive = the rest.

Key:
[1] = NCI Yeast Anticancer Drug Screen. Data for the wt1 strain (AID 149);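 note: 0% = growth of vehicle-treated wt1 cultures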; conditions: S. cerevisiae wt1 strain (SPY 50644) growth inhibition, active compounds read high
Procedure, shortened: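 wt1 yeast, compound-treated; % growth inhibition vs vehicle control.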

[2] = NCI Yeast Anticancer Drug Screen. Data for the rad50EPP+ strain (AID 151);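 note: 0% = growth of vehicle-treated control cultures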; conditions: S. cerevisiae rad50 mutant strain, active compounds read high
Procedure, shortened: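 Compounds were applied to the rad50EPP+ yeast strain, which bears a defined DNA repair alteration, and growth inhibition was determined relative to vehicle-treated cultures.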

[3] = NCI Yeast Anticancer Drug Screen. Data for the mgt1 strain (AID 153); conditions: S. cerevisiae mgt1 mutant growth inhibition, active compounds read high
Procedure, shortened: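 Strain: mgt1 yeast, one of a set carrying defined DNA damage repair or cell cycle control alterations. Compound-treated growth compared with vehicle.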

[4] = NCI Yeast Anticancer Drug Screen. Data for the rad50 strain (AID 155);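 note: 0% = growth of vehicle-only cultures of the same strain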; conditions: S. cerevisiae rad50 strain growth inhibition, active compounds read high
Procedure, shortened: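 Genetically altered yeast (DNA repair pathway); compound treatment; growth inhibition vs vehicle ctrl.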

[5] = NCI Yeast Anticancer Drug Screen. Data for the mec2-1 strain (AID 157); conditions: S. cerevisiae mec2-1 strain, active compounds read high
Procedure, shortened: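 Strain: mec2-1 (DNA repair/cell cycle alteration). Compound exposure, then growth measured; inhibition expressed relative to vehicle.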

[6] = NCI Yeast Anticancer Drug Screen. Data for the rad14 strain (AID 159);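 note: 0% = growth of vehicle-treated control cultures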; conditions: S. cerevisiae rad14 strain growth inhibition, active compounds read high
Procedure, shortened: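 Test compounds were applied to a repair-deficient yeast strain. Its growth was then compared with that of cultures given vehicle alone, and inhibition was expressed relative to those controls.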

[7] = NCI Yeast Anticancer Drug Screen. Data for the sgs1 mgt1 strain (AID 161);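 note: 0% = growth of cultures given vehicle only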; conditions: S. cerevisiae sgs1 mgt1 strain, active compounds read high
Procedure, shortened: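 Mutant yeast exposed to compound; growth scored against vehicle-only wells.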

[8] = NCI Yeast Anticancer Drug Screen. Data for the CLN2oe strain (AID 163);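 note: 0% = growth of vehicle-only control cultures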; conditions: S. cerevisiae CLN2oe strain, active compounds read high
Procedure, shortened: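 Growth of a genetically modified yeast strain is measured after compound exposure and compared with cultures given vehicle alone.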

[9] = NCI Yeast Anticancer Drug Screen. Data for the cln2 rad14 strain (AID 165);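 note: 0% = growth equal to vehicle treated cultures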; conditions: S. cerevisiae cln2 rad14 strain, active compounds read high
Procedure, shortened: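 Compounds are applied to the cln2 rad14 yeast strain, and growth is then compared with that of vehicle-treated cultures to give inhibition.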

[10] = NCI Yeast Anticancer Drug Screen. Data for the bub3 strain (AID 167); conditions: S. cerevisiae bub3 mutant strain, active compounds read high
Procedure, shortened: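 Yeast carrying a defined mutation is treated with each compound, and growth is compared with that of vehicle-exposed cells to give inhibition.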

[11] = NCI Yeast Anticancer Drug Screen. Data for the wt2 strain (AID 169);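 note: 0% = growth of vehicle-treated yeast cultures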; conditions: S. cerevisiae wt2 strain growth inhibition, active compounds read high
Procedure, shortened: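 This strain belongs to a panel of yeast strains with defined genetic alterations in DNA damage repair or cell cycle control. Compounds are applied, and growth inhibition is measured against vehicle-treated cultures.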

[12] = NCI Yeast Anticancer Drug Screen. Data for the mlh1 strain (AID 171);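 note: 0% = growth of vehicle-treated control cultures of the same strain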; conditions: S. cerevisiae mlh1 strain growth inhibition, active compounds read high
Procedure, shortened: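 Growth of the mutant yeast strain after compound exposure, expressed as inhibition relative to vehicle-only controls.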

[13] = NCI Yeast Anticancer Drug Screen. Data for the mlh1 rad18 strain (AID 175); conditions: S. cerevisiae mlh1 rad18 strain growth inhibition, active compounds read high
Procedure, shortened: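 Read-out is yeast growth inhibition, calculated against vehicle-only controls. The compound was applied to a strain engineered with DNA damage repair alterations.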

[14] = NCI Yeast Anticancer Drug Screen. Data for the rad18 strain (AID 177); conditions: S. cerevisiae rad18 mutant growth inhibition, active compounds read high
Procedure, shortened: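 Growth of the mutant yeast strain after compound exposure, normalised to vehicle-only cultures.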

[15] = NCI Yeast Anticancer Drug Screen. Data for the sgs1 strain (AID 173);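 note: 0% = growth of vehicle-only control cultures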; conditions: S. cerevisiae sgs1 mutant, active compounds read high
Procedure, shortened: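 Growth of a yeast strain bearing a defined genetic alteration is measured after compound treatment. Inhibition is expressed relative to vehicle-only controls.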

[16] = at 5.0 µM (retest, dose inferred, filed as 0.5)
[17] = at 50.0 µM (retest, dose inferred, filed as 5.0)

Measured: growth inhibition

O=C1c2ccccc2C(=O)C1C(c1ccc(F)cc1)C1C(=O)c2ccccc2C1=O
inactive: [1]; at 1.2 µM 9% | [1]; at 3.7 µM 10% | [1]; at 11.0 µM 7% | [1]; at 33.0 µM 18% | [2]; at 1.2 µM -8% | [2]; at 3.7 µM 8% | [2]; at 11.0 µM 21% | [2]; at 33.0 µM 61% | [3]; at 1.2 µM 0% | [3]; at 3.7 µM -11% | [3]; at 11.0 µM -17% | [3]; at 33.0 µM 5% | [4]; at 1.2 µM 13% | [4]; at 3.7 µM 5% | [4]; [16] 21% | [4]; at 11.0 µM 7% | [4]; at 33.0 µM 28% | [4]; [17] 46% | [5]; at 1.2 µM -13% | [5]; at 3.7 µM -6% | [5]; [16] -14% | [5]; at 11.0 µM -14% | [5]; at 33.0 µM 6% | [6]; at 1.2 µM -20% | [6]; at 3.7 µM -20% | [6]; at 11.0 µM -52% | [6]; at 33.0 µM 0% | [7]; [16] 2% | [7]; [17] 41% | [7]; at 50.0 µM 56.2% | [8]; at 1.2 µM 6% | [8]; at 3.7 µM 0% | [8]; at 11.0 µM -1% | [8]; at 33.0 µM 34% | [9]; [16] 27% | [10]; at 1.2 µM -18% | [10]; at 3.7 µM -33% | [10]; [16] 17% | [10]; at 11.0 µM -34% | [10]; at 33.0 µM -17% | [11]; at 1.2 µM 1% | [11]; at 3.7 µM 2% | [11]; at 11.0 µM 1% | [11]; at 33.0 µM 22% | [12]; at 1.2 µM -17% | [12]; at 3.7 µM -15% | [12]; at 11.0 µM -16% | [12]; at 33.0 µM 5% | [13]; [16] 8% | [14]; at 1.2 µM -2% | [14]; at 3.7 µM -7% | [14]; at 11.0 µM 1% | [14]; at 33.0 µM 26%
active: [1]; at 100.0 µM 85% | [2]; at 100.0 µM 75% | [3]; at 100.0 µM 76% | [4]; at 50.0 µM 77.5% | [4]; at 100.0 µM 88% | [5]; [17] 81% | [5]; at 50.0 µM 75% | [5]; at 100.0 µM 83% | [6]; at 100.0 µM 82% | [8]; at 100.0 µM 86% | [9]; [17] 89% | [9]; at 50.0 µM 85.8% | [10]; [17] 87% | [10]; at 50.0 µM 79% | [10]; at 100.0 µM 83% | [11]; at 100.0 µM 81% | [12]; at 100.0 µM 82% | [13]; [17] 74% | [13]; at 50.0 µM 72.1% | [14]; at 100.0 µM 88%

COc1ccc(C(=O)OCCc2ccccc2)cc1
active: [10]; [17] 79%
inactive: [1]; at 1.2 µM -2% | [1]; at 3.7 µM -5% | [1]; at 11.0 µM -5% | [1]; at 33.0 µM -7% | [1]; at 100.0 µM -8% | [2]; at 1.2 µM 10% | [2]; at 3.7 µM 16% | [2]; at 11.0 µM 19% | [2]; at 33.0 µM 31% | [2]; at 100.0 µM 47% | [3]; at 1.2 µM -4% | [3]; at 3.7 µM -3% | [3]; at 11.0 µM -3% | [3]; at 33.0 µM -5% | [3]; at 100.0 µM -4% | [4]; at 1.2 µM 6% | [4]; at 3.7 µM 3% | [4]; [16] -3% | [4]; at 11.0 µM 1% | [4]; at 33.0 µM 13% | [4]; [17] 23% | [4]; at 50.0 µM -7.35% | [4]; at 100.0 µM 9% | [5]; at 1.2 µM -1% | [5]; at 3.7 µM -4% | [5]; [16] -28% | [5]; at 11.0 µM -4% | [5]; at 33.0 µM -5% | [5]; [17] -14% | [5]; at 50.0 µM 1.85% | [5]; at 100.0 µM -5% | [6]; at 1.2 µM 5% | [6]; at 3.7 µM 0% | [6]; at 11.0 µM -6% | [6]; at 33.0 µM 3% | [6]; at 100.0 µM 4% | [7]; [16] 7% | [7]; [17] 32% | [7]; at 50.0 µM 6.8% | [8]; at 1.2 µM -3% | [8]; at 3.7 µM -9% | [8]; at 11.0 µM -10% | [8]; at 33.0 µM -7% | [8]; at 100.0 µM -6% | [9]; [16] -1% | [9]; [17] -2% | [9]; at 50.0 µM -10.5% | [10]; at 1.2 µM 2% | [10]; at 3.7 µM 12% | [10]; [16] 20% | [10]; at 11.0 µM 16% | [10]; at 33.0 µM 34% | [10]; at 50.0 µM 56.5% | [10]; at 100.0 µM 34% | [11]; at 1.2 µM -6% | [11]; at 3.7 µM -9% | [11]; at 11.0 µM -3% | [11]; at 33.0 µM -12% | [11]; at 100.0 µM -8% | [12]; at 1.2 µM 0% | [12]; at 3.7 µM 0% | [12]; at 11.0 µM -5% | [12]; at 33.0 µM 1% | [12]; at 100.0 µM 9% | [13]; [16] 10% | [13]; [17] 64% | [13]; at 50.0 µM -16.4% | [14]; at 1.2 µM 3% | [14]; at 3.7 µM 3% | [14]; at 11.0 µM 0% | [14]; at 33.0 µM 9% | [14]; at 100.0 µM 8%

O=C1c2ccc(O)cc2C(=O)c2c(O)ccc(O)c21
active: [1]; at 11.0 µM 94% | [1]; at 33.0 µM 97% | [1]; at 100.0 µM 93% | [2]; at 11.0 µM 93% | [2]; at 33.0 µM 93% | [2]; at 100.0 µM 88% | [3]; at 11.0 µM 78% | [3]; at 33.0 µM 93% | [3]; at 100.0 µM 91% | [4]; at 11.0 µM 87% | [4]; at 33.0 µM 95% | [4]; [17] 90% | [4]; at 50.0 µM 71.2% | [4]; at 100.0 µM 89% | [5]; at 11.0 µM 87% | [5]; at 33.0 µM 95% | [5]; [17] 93% | [5]; at 100.0 µM 89% | [6]; at 11.0 µM 93% | [6]; at 33.0 µM 95% | [6]; at 100.0 µM 91% | [7]; [17] 90% | [7]; at 50.0 µM 77.2% | [8]; at 11.0 µM 92% | [8]; at 33.0 µM 94% | [8]; at 100.0 µM 91% | [9]; [17] 88% | [10]; at 33.0 µM 91% | [10]; [17] 92% | [10]; at 100.0 µM 88% | [11]; at 11.0 µM 92% | [11]; at 33.0 µM 96% | [11]; at 100.0 µM 90% | [15]; at 11.0 µM 90% | [15]; at 33.0 µM 95% | [15]; at 100.0 µM 91% | [13]; [17] 97% | [14]; at 11.0 µM 88% | [14]; at 33.0 µM 94% | [14]; at 100.0 µM 89%
inactive: [1]; at 1.2 µM 4% | [1]; at 3.7 µM 17% | [2]; at 1.2 µM 25% | [2]; at 3.7 µM 64% | [3]; at 1.2 µM 1% | [3]; at 3.7 µM 10% | [4]; at 1.2 µM 16% | [4]; at 3.7 µM 35% | [4]; [16] 53% | [5]; at 1.2 µM 9% | [5]; at 3.7 µM 28% | [5]; [16] 45% | [5]; at 50.0 µM 49.1% | [6]; at 1.2 µM 10% | [6]; at 3.7 µM 27% | [7]; [16] 50% | [8]; at 1.2 µM 7% | [8]; at 3.7 µM 21% | [9]; [16] 32% | [9]; at 50.0 µM 51% | [10]; at 1.2 µM -2% | [10]; at 3.7 µM 0% | [10]; [16] 18% | [10]; at 11.0 µM 62% | [10]; at 50.0 µM 29% | [11]; at 1.2 µM 1% | [11]; at 3.7 µM 19% | [15]; at 1.2 µM 3% | [15]; at 3.7 µM 19% | [13]; [16] 48% | [13]; at 50.0 µM 68.7% | [14]; at 1.2 µM 6% | [14]; at 3.7 µM 17%
